# More than one record can exist for a structure, and the calls need not agree. Calls of active or inactive are those of the source. Rule for the calls: active = hit-call score of the fitted dose curve at least 0.9, where 1 is the maximum; inactive = score below 0.9.
# Molecular target: Hypoxia-inducible factor 1-alpha (Homo sapiens) (UniProt Q16665)
# Assay: ATG_HIF1a_CIS: Attagene CIS-FACTORIAL HepG2 Assay for human Hypoxia Inducible Factor 1 (HIF1A) (AID 2282951)
# Conditions: HepG2 Attagene cis-factorial HIF1a reporter transcription; actives raise or lower the signal
# Procedure, shortened: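 Measures endogenous transcription-factor activity through cis-regulated reporter mRNA in HepG2. Cells dosed 24 h; transcripts quantified by RT-PCR with 6-FAM-labelled products separated by capillary electrophoresis; DMSO serves as negative control.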
# Chain of Hypoxia-inducible factor 1-alpha (Homo sapiens) (Q16665 whole entry, looked up): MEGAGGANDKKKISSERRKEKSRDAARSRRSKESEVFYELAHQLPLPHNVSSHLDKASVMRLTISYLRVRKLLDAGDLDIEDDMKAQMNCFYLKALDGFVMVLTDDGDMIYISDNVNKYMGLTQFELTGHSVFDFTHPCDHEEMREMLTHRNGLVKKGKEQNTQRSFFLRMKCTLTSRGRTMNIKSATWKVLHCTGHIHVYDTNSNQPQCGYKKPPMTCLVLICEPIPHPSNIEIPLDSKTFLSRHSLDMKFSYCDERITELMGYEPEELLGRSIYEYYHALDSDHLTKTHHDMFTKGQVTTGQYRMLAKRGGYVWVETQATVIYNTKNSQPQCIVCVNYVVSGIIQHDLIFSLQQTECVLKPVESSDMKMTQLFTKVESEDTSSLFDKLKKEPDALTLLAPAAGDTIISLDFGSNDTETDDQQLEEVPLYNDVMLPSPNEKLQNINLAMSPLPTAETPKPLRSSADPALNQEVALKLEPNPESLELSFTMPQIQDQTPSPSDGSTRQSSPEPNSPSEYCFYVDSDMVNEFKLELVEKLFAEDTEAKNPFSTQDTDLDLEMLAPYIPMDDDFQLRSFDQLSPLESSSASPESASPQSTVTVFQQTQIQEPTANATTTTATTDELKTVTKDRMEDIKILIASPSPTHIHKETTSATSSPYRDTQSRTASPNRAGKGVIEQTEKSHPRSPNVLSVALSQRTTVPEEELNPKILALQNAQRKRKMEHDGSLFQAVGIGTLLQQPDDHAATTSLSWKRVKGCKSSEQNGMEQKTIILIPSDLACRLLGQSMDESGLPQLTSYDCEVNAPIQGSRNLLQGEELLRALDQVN
Compound,outcome,AC50
COc1cc(-c2ccc(N)c(OC)c2)ccc1N,inactive,
CCSC(C)CC1CC(=O)C(C(CC)=NOC/C=C/Cl)=C(O)C1 (centres undefined),inactive,
CC(=O)C=C(C)C,inactive,
CCC(=O)c1ccccc1,inactive,
CN(C)N=O,inactive,
CCc1ccccc1N,inactive,
BrCCBr,inactive,
Nc1cccc2ccccc12,,165 µM (active)
O=Cc1cccc(Oc2ccccc2)c1,inactive,
O=CC=O,inactive,
CCC[CH2][Sn]([CH2]CCC)([CH2]CCC)[O]C(=O)c1ccccc1,inactive,
O=[N+]([O-])c1ccc2c3c(cccc13)CC2,,26.7 µM (active)
C[C@H]1O[C@@H](O[C@H]2[C@@H](O)C[C@H](O[C@H]3[C@@H](O)C[C@H](O[C@H]4CC[C@@]5(C)[C@H](CC[C@@H]6[C@@H]5CC[C@]5(C)[C@@H](C7=CC(=O)OC7)CC[C@]65O)C4)O[C@@H]3C)O[C@@H]2C)C[C@H](O)[C@@H]1O,inactive,
O=C/C=C/c1ccccc1,inactive,
Clc1ccc(C2(Cn3cncn3)CC(Br)CO2)c(Cl)c1 (centres undefined),,26 µM (active)
Nc1ccc(-c2ccc(N)c(Cl)c2)cc1Cl,inactive,
Oc1ccc(-c2ccccc2)cc1,inactive,

Compound,outcome,AC50
CCCCCCCCCl,inactive,
CC(=O)[O][Hg][c]1ccccc1,inactive,
O=C(O)C(Cl)(Cl)Cl,inactive,
CC(C)(c1ccccc1)c1ccc(O)c(C(C)(C)c2ccccc2)c1,,11.1 µM (active)
COC[C@H](C)N(C(=O)CCl)c1c(C)csc1C,inactive,
CC(=[OH+])/C=C(/C)[O-].CC(=[OH+])/C=C(/C)[O-].CC(=[OH+])/C=C(/C)[O-].[Fe],inactive,
CCCCCCCCc1ccc(O)cc1,inactive,
C[C@H]1CCCC(=O)CCC/C=C/c2cc(O)cc(O)c2C(=O)O1,inactive,
O=C(O)C(F)(F)C(F)(F)C(F)(F)C(F)(F)C(F)(F)C(F)(F)C(F)(F)C(F)(F)C(F)(F)C(F)(F)F,inactive,23.2 µM (active)
Cc1ccc2ccccc2c1C,inactive,
O=S(=O)(c1ccc(Cl)cc1)c1ccc(Cl)cc1,inactive,
COC(=O)Cc1ccccc1,inactive,
COC(=O)c1sccc1S(=O)(=O)NC(=O)Nc1nc(C)nc(OC)n1,inactive,
O=C(O)C(F)(F)C(F)(F)C(F)(F)C(F)(F)C(F)(F)C(F)(F)F,inactive,
N#CCCO,inactive,
CCc1ccccc1C,inactive,

# From PubChem BioAssay (EPA / NIEHS)
